From paper PMC4336329 (PLoS ONE, 2015)
The campaign covered roughly 310,000 compounds. About 14,000 (4.5%) showed an effect of 50% or more. The effect is printed as a negative number. What follows is part of a selection rich in strong results, with near analogues and random picks from the rest.

These compounds were tested against human ether-à-go-go-related gene (hERG) potassium channel (human, UniProt Q12809) (assay: primary screen, population patch clamp on CHO cells stably expressing hERG; higher = less effect of the substance).
human ether-à-go-go-related gene (hERG) potassium channel, sequence (Q12809 whole entry, looked up): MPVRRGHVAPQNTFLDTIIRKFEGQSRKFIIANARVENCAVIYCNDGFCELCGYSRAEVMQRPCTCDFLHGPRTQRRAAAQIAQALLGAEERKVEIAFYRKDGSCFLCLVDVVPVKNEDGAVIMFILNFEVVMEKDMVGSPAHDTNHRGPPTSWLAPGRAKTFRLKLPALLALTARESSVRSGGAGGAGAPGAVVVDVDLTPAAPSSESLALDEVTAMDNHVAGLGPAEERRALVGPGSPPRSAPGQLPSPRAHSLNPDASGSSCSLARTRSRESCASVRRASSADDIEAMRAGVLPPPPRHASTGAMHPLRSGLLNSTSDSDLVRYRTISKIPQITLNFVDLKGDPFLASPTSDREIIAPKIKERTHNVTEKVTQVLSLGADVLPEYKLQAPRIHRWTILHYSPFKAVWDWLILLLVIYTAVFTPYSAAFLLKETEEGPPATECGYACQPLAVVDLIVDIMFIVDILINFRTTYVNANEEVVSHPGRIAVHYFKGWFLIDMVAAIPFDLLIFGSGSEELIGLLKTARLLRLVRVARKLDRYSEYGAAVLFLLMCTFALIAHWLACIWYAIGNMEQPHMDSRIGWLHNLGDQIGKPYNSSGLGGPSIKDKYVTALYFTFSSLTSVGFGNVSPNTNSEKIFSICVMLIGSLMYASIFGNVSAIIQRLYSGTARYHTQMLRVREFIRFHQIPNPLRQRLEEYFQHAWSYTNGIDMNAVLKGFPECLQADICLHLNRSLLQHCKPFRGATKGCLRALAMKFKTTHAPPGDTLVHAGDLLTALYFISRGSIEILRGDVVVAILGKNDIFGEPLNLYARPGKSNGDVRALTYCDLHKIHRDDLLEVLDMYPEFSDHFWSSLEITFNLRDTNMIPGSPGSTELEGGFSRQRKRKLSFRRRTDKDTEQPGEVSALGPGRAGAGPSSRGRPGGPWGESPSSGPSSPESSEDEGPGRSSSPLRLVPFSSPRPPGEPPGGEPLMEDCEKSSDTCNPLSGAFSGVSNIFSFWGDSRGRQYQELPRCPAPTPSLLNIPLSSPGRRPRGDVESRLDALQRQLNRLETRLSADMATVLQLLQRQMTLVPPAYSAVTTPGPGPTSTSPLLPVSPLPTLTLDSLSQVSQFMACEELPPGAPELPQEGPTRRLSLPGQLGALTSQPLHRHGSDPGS
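Further: peak tail current of the secondary pulse compared with the same well before compound.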

Compound | hERG current change (%, negative = inhibition) at 10uM
CN(C)c1ccc(CNn2cnnc2SCc2ccc(F)cc2)cc1 | -9.48%
CCOc1ccc(NC(=O)c2ccccc2NC(=O)c2cccnc2)cc1 | 7.52%
CC(=O)Nc1ccc(S(=O)(=O)NCC2CCC(C(=O)N3CCCCCC3)CC2)cc1 (stereo not drawn) | 5.67%
O=C1Cc2cc(S(=O)(=O)NCc3ccccc3Cl)cc3c2N1CCC3 | 6.14%
COc1ccc(CCNC(=O)/C=C\c2ccccc2)cc1OC | -7.74%
O=C(Cc1ccc([N+](=O)[O-])cc1)N1CCN(c2ccc([N+](=O)[O-])cc2)CC1 | -73.7%
COc1ccc(CCC(=O)N(c2nnc(-c3cccnc3)s2)C(C)C)cc1.Cl | -49.6%
CC(=O)N(CCCN(C)C)c1nc2ccc(C)cc2s1.Cl | -7.07%
CN(C(=O)COC(=O)c1ccccc1NC(=O)c1ccco1)C1CCS(=O)(=O)C1 (stereo not drawn) | -62.3%
CCn1cc(C(=O)NCc2ccc(OC)cc2)c(=O)c2ccc(C)nc21 | 22.1%
CCN(C(=O)COC(=O)CNC(=O)c1ccc(C)s1)c1ccccc1 | 16.5%
CCOc1ccc(NC(=O)CSc2nccn2Cc2ccco2)cc1 | -19.5%
O=C(Cn1nc(C(F)F)cc1C(F)F)N/N=C/c1ccc2c(c1)OCO2 | 24.7%
CC(NC(=O)[C@H](NC(=O)[C@@H]1Cc2ccccc2CN1)c1ccccc1)c1ccccc1 (stereo partly drawn) | -32.9%
CC(C)(C)OC(=O)N[C@@H](Cc1c[nH]c2ccccc12)c1nnc(SCC(N)=O)o1 | -3.96%
O=C(c1cccc(C(=O)N2CCN(Cc3ccccc3)CC2)c1)N1CCN(Cc2ccccc2)CC1 | -17.2%
Cc1cc(C)c2nc(C(F)(F)F)c(C#N)c(N)c2c1 | 17.4%
CCCC(O)(c1ccc(OC)cc1)C(CN(C)C)c1ccccc1 (stereo not drawn) | -4.69%
O=C(NC1CCCc2c1cnn2-c1cc(F)cc(F)c1)c1ccccn1 (stereo not drawn) | -52.4%
COCCNS(=O)(=O)c1ccc(Cl)c(C(=O)NC2CCN(Cc3ccccc3)CC2)c1 | -1.21%
O=C(NC1CCN(Cc2ccccc2)CC1)C1CCCN(S(=O)(=O)c2cccc3nonc23)C1 (stereo not drawn) | -55.9%
O=C(OC(C(=O)NC1CCCC1)c1ccccc1F)c1ccco1 (stereo not drawn) | 5.25%

Compound | hERG current change (%, negative = inhibition) at 10uM
CCOC(=O)C1CCN(C(=O)c2cccc(S(=O)(=O)N3CCc4ccccc43)c2)CC1 | -56.4%
COc1ccc(CNC(=O)CCS(=O)(=O)c2ccc(Br)cc2)cc1 | 7.33%
O=C(C1CCCO1)N1CCc2ccccc21 (stereo not drawn) | 17.1%
COc1ccc(C(=O)C2CCCN(Cc3ccc(C)s3)C2)c(OC)c1 (stereo not drawn) | -53.7%
N#Cc1c(N)nc2c(c1-c1ccncc1)CCCCC2 | -12.3%
COc1ccccc1N1CCN(C(=O)CN2C(=O)C3CCCCC3C2=O)CC1 (stereo not drawn) | 22.7%
O=C(O)c1ccc(S(=O)(=O)N2CCC3(CC2)CC(=O)c2ccccc2O3)cc1 | 11.5%
CCOC(=O)CSc1nc2ccccc2c(=O)n1Cc1ccco1 | -18.1%
Cc1ccc(CSc2nc3ccccc3c(=O)n2Cc2ccco2)cc1 | 8.42%
COc1ccc(OCC(=O)N2CCN(c3nnc(-c4ccc(C)cc4)c4ccccc34)CC2)cc1 | -44.9%
Cc1oc(-c2ccc(Cl)cc2)nc1CN1CCC(C(=O)NCC2CCCO2)CC1 (stereo not drawn) | -70.1%
CCOCCCNCC(=O)Nc1ccc(OC(F)(F)F)cc1.Cl | -56.4%
COC(=O)NCc1ccc(CNC(=O)OC)cc1 | 4.84%
CCOc1ccc(S(=O)(=O)NCCC(=O)NC2CCN(Cc3ccccc3)CC2)cc1 | -21.8%
CCCOc1ccc(C2NC(=S)NC(c3ccccc3)=C2C(=O)Nc2ccc(C)cc2)cc1OC (stereo not drawn) | 0.514%
CC1Cc2ccccc2N1C(=O)COC(=O)Cc1ccc(F)cc1 (stereo not drawn) | -13.9%
Cc1cc(C(=O)N2CCC(CO)(Cc3cccc(C(F)(F)F)c3)CC2)n[nH]1 | -49.4%
COc1ccc(OCC(=O)Nc2ccc3c(c2)nc(CCN2CCCC2)n3C)cc1 | -55%
CCOc1ccc(CN2CCN(Cc3nc(C(C)C)cs3)CC2CCO)cc1 (stereo not drawn) | -82.2%
O=C1CCCN1CN(C(=O)c1ccc2c(c1)OCO2)c1cccc(Cl)c1 | -7.64%
CCC(O)(CCN1CCCCC1)c1ccccc1 (stereo not drawn) | -5.84%
OCC1CO1 (stereo not drawn) | 15.8%

Compound | hERG current change (%, negative = inhibition) at 10uM
COc1cc(CN2CCC(n3nccc3NC(=O)c3ccccc3OC)CC2)ccc1F | -76.7%
CN1CCN(c2ccc(Cl)cc2NC(=O)CN2C(=O)NC(C)(c3ccccc3)C2=O)CC1 (stereo not drawn) | -23.7%
C[C@H](CCC(=O)NCC(=O)[O-])[C@H]1CC[C@H]2[C@@H]3[C@H](O)C[C@@H]4C[C@H](O)CC[C@]4(C)[C@H]3C[C@H](O)[C@]12C.O.[Na+] | -21.4%
N=c1c(C(=O)NCc2ccco2)cc2c(=O)n3ccccc3nc2n1C1CCCC1 | -77%
Cc1nnc2c(NC3CCCC3)nc3ccccc3n12 | -37.3%
O=C(CCCCn1c(=O)c2ccccc2n(Cc2ccc(F)cc2Cl)c1=O)NCc1ccco1 | -5.07%
COc1ccc(C(=O)OCC(=O)NCC2CCCO2)cc1[N+](=O)[O-] (stereo not drawn) | 2.12%
O=C(N/N=C/c1cccnc1)c1ccc([N+](=O)[O-])cc1 | -7.74%
O=C(Cn1cccc1C(=O)c1ccccc1)NCCN1CCCCCC1 | -35.3%
CN(C)CCCn1c2c(c(SCC(=O)Nc3ccc4c(c3)OCCO4)nc1=O)CCC2 | -12.2%
CN1CCN(CCC(=O)Nc2ccc(OCc3ccccc3)cc2)CC1 | -41.6%
C=CCN1C(=O)C(Cc2ccc(F)cc2)S/C1=N/N=C/c1cccs1 (stereo not drawn) | -9.46%
O=C(c1ccccc1)N1CCN(Cc2cccc(Oc3ccccc3)c2)CC1 | -50.1%
O=C(CCC1CCCC1)N[C@@H](Cc1ccc(O)cc1)C(=O)O | 28.8%
CCCC(=O)n1nc(-c2ccco2)nc1SCc1ccccc1 | 0.232%
Cc1cccc(Cn2c(N3CCc4ccccc4C3)nc3c2c(=O)[nH]c(=O)n3C)c1 | -4.89%
Cc1ccc(S(=O)(=O)Nc2cc(C(=O)Nc3cc(C)cc(C)c3)ccc2Cl)cc1 | -5.44%
COc1ccc(C(=O)NC2CCN(Cc3c(F)cccc3Cl)CC2)cc1OC | -1.46%
CCOC(CNC(=O)c1ccc2nc(N3CCC(C)CC3)sc2c1)OCC | 10.6%
CC(C)c1ccc(/C=C2\SC(N3CCCC3)=NC2=O)cc1 | -37.1%
O=c1[nH]c(-c2ccccn2)nc2ccccc12 | -3.46%
Cc1ccc(C2CC(c3cccs3)=NN2C(=O)CSc2nc(=O)n3cc(C)ccc3n2)cc1 (stereo not drawn) | -66.6%

Compound | hERG current change (%, negative = inhibition) at 10uM
CN1C[C@H](C(=O)N[C@]2(C)O[C@@]3(O)[C@@H]4CCCN4C(=O)[C@H](Cc4ccccc4)N3C2=O)CC2c3cccc4[nH]cc(c34)C[C@H]21.O=C(O)C(O)C(O)C(=O)O (stereo partly drawn) | 2.03%
C#CCOCOCC#CCN(CC)CC | 3.26%
COc1cccc(-c2cccc(NC(=O)C3CCN(Cc4ccc(C)o4)CC3)c2)c1 | -39.4%
O=C(c1ccc(=O)oc1)N1CCN(C(c2ccccc2)c2ccccc2)CC1 | -32.2%
O=C(O)c1cccc2c1C(=O)N(CC1CCCO1)C2 (stereo not drawn) | 24.2%
O=C(CC1C(=O)NCCN1Cc1ccc(F)cc1)NCCN1CCCc2ccccc21 (stereo not drawn) | -66.1%
CC1CCCCC1NC(=O)Cn1cc([N+](=O)[O-])ccc1=O (stereo not drawn) | 7.67%
CCSc1nc2c(c(=O)n(C)c(=O)n2C)n1Cc1ccc(Cl)cc1 | -17.5%
COc1ccc(C2Nc3ccccc3C(=O)N2Cc2ccco2)cc1CN1C(=O)c2ccccc2C1=O (stereo not drawn) | -20.7%
O=C(NCCc1ccccc1)/C(=C\c1ccc([N+](=O)[O-])cc1)NC(=O)c1ccco1 | -80.7%
Cc1cc(OCCN2CCCC2)ccc1[N+](=O)[O-].O=C(O)C(=O)O | -9.82%
CN1CCN(S(=O)(=O)c2cccc(C(=O)N(C)Cc3cccs3)c2)CC1 | -7.83%
Cc1ccc(OCC(=O)NC2CCCC2)c(C)c1 | 2.93%
CC(=O)c1ccc2c(c1)OCCOCCOc1ccc(C(C)=O)cc1OCCOCCO2 | -76.6%
CCCNC(=O)c1onc(CSc2ccc(Cl)cc2)c1C(=O)NCCOC | -19.7%
O=C(Nc1nnc(SCC(=O)N2CCOCC2)s1)C1CC(=O)N(c2ccc(F)cc2)C1 (stereo not drawn) | 15%
O=C(NCc1ccco1)c1ccc(Cl)c(S(=O)(=O)N2CCOCC2)c1 | -7.4%
CCN(CC)CCN(CC(=O)N(C1CCCCC1)C1CCCCC1)C(=O)c1ccco1.O=C(O)C(=O)O | 23.2%
C=CCn1c(SCC(=O)N2CCCC2=O)nc2sc(CC)cc2c1=O | -70.9%
COc1ccc(Cl)cc1C(=O)OCC(=O)NCc1cccs1 | -28.1%
COc1ccc2c(c1)C=C(CN1CCN(C(C)C)C(CCO)C1)CO2 (stereo not drawn) | 5.68%
